In PubChem BioAssay (EPA / NIEHS) one finds outcome and AC50 data, which are given here for 13 molecules.

Where “and” joins values, the source holds several entries; their conditions need not be identical. Equal entries are not always repeated. Records with an inconclusive call do not appear. Some compounds were tested as several samples or in several runs, with calls that do not always agree. Calls of active or inactive are those of the source. How the source made its calls, unless noted: active means hit-call score of the fitted dose curve at least 0.9, where 1 is the maximum; inactive means score below 0.9.

Test [1] is described as follows: CCTE_Mundy_HCI_Cortical_Synap_Neur_Matur_BPCount: CCTE's Synaptogenesis and Neurite Maturation Assay in rat cortical cells for Branch Point Count, Mundy Lab (AID 2284211). A digest of the protocol: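 HCI read-out of branch points from MAP2/synaptophysin/Hoechst immunofluorescence; rat cortical cultures, AraC DIV 5, dosing DIV 7, fixed DIV 12; fit in positive direction vs DMSO baseline.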

A short description of test [2]: CCTE_Mundy_HCI_Cortical_NOG_NeuriteCount: CCTE's Neurite Outgrowth Assay in rat cortical cells for Neurite Count, Mundy Lab (AID 2284212).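 Further: cells fixed about two days after chemical exposure began.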 A digest of the protocol: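 Rat cortical primary cells; compound added 2 h post-plating, 1/10 dilution of working solution. Anti-betaIII-tubulin/AF488 ICC; ArrayScan neurite count vs DMSO.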
Test [3] in a line: CCTE_Mundy_HCI_Cortical_NOG_NeuriteLength: CCTE's Neurite Outgrowth Assay in rat cortical cells for Neurite Length, Mundy Lab (AID 2284213). A digest of the protocol:
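First, rat primary cortical cells were plated and, 2 h later, given test chemical as a 1/10 dilution. Finally, βIII-tubulin immunostaining enabled automated imaging of neurite length.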

A short description of test [4]: CCTE_Mundy_HCI_Cortical_Synap_Neur_Matur_NeuriteLength: CCTE's Synaptogenesis and Neurite Maturation Assay in rat cortical cells for Neurite Length, Mundy Lab (AID 2284214). A digest of the protocol:
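Neurite length quantified by automated high-content imaging of MAP2, synaptophysin and Hoechst staining. Rat cortical cells received chemical from DIV 7 to DIV 12 […], glial growth arrested by AraC at DIV 5; DMSO baseline.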

Test [5] is described as follows: CCTE_Mundy_HCI_Cortical_Synap_Neur_Matur_NeuriteSpotCountPerNeuron: CCTE's Synaptogenesis and Neurite Maturation Assay in rat cortical cells for Neurite Spot Count per Neuron Count, Mundy Lab (AID 2284215). The gist of the method: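 Developing rat cortical neurons, with glia suppressed by AraC, are exposed to chemicals from DIV 7 to DIV 12. Automated fluorescence imaging of MAP2-labelled neurites and synaptophysin puncta yields a count per neuron, normalised against DMSO wells.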

Test [6] can be described thus: TAMU_PeakParms_SingleDonor1434_Chronotropy: Texas A&M University (TAMU) 1.5-hr Human Induced Pluripotent Stem Cell (iPSC)-derived Cardiomyocytes Calcium (Ca+2) Flux Assay for Cardiotoxicity: Chronotropy (changes in peak frequency) (AID 2284217). The conditions noted are these: actives raise or lower the signal. A digest of the protocol:
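Beat frequency of single-donor iPSC cardiomyocytes was recorded through a calcium-sensitive dye 1.5 hours after exposure to four concentrations up to 100 uM. An EC05 point of departure was derived.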

A short description of test [7]: CCTE_Mundy_HCI_Cortical_Synap_Neur_Matur_SynapseCount: CCTE's Synaptogenesis and Neurite Maturation Assay in rat cortical cells for Synapse Count, Mundy Lab (AID 2284218). The gist of the method: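 High-content imaging of synaptophysin puncta per MAP2-positive neuron (Hoechst nuclei) in rat cortical cells exposed DIV 7–12 after glial arrest with AraC at DIV 5; decrease relative to DMSO scored.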

The nature of test [8]: CCTE_Mundy_HCI_hN2_NOG_NeuriteCount: CCTE's Neurite Outgrowth Assay in human hN2 cells for Neurite Count, Mundy Lab (AID 2284219; active means hit-call score of the fitted dose curve at least 0.9, where 1 is the maximum). A digest of the protocol: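 In this morphology assay, hNP1-derived neurons received test chemical 2 h post-plating and were fixed two days later in warm paraformaldehyde/sucrose containing Hoechst 33342. Neurites, labelled by rabbit anti-βIII-tubulin (1:800) and Alexa Fluor-488 (1:500), were counted automatically.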

A short description of test [9]: CCTE_Mundy_HCI_hN2_NOG_NeuriteLength: CCTE's Neurite Outgrowth Assay in human hN2 cells for Neurite Length, Mundy Lab (AID 2284220; active means hit-call score of the fitted dose curve at least 0.9, where 1 is the maximum). A digest of the protocol: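 Read-out is neurite length from high-content imaging of βIII-tubulin/Alexa Fluor-488-labelled neurons, referenced to DMSO controls.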
Test [10] is described as follows: CCTE_Mundy_HCI_hN2_NOG_NeuronCount: CCTE's Neurite Outgrowth Assay in human hN2 cells for Neuron Count, Mundy Lab (AID 2284221; active means hit-call score of the fitted dose curve at least 0.9, where 1 is the maximum). A digest of the protocol: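 Read-out is the number of betaIII-tubulin-positive neurons imaged by automated high-content analysis, with DMSO as negative control.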
A short description of test [11]: CCTE_Mundy_HCI_Cortical_Synap_Neur_Matur_NeuriteCount: CCTE's Synaptogenesis and Neurite Maturation Assay in rat cortical cells for Neurite Count, Mundy Lab (AID 2284222).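 Further: exposure from day 7 to day 12 in vitro with readout at day 12.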 The gist of the method: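 Chemical exposure runs DIV 7–12 in rat cortical cultures, glia suppressed by AraC at DIV 5; measurement is at DIV 12. Imaging-derived neurite counts are fitted against DMSO baseline.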

A short description of test [12]: CCTE_Mundy_HCI_Cortical_Synap_Neur_Matur_CellBodySpotCount: CCTE's Synaptogenesis and Neurite Maturation Assay in rat cortical cells for Cell Body Spot Count, Mundy Lab (AID 2284223). The gist of the method:
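Chemicals were applied to AraC-treated rat primary cortical cells at DIV 7 and measured at DIV 12. Fixed cells were labelled for MAP2, synaptophysin and nuclei, and high-content imaging gave cell body synaptophysin spot counts per neuron relative to DMSO.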

A short description of test [13]: BSK_BT_PBMCCytotoxicity: PBMC Cytotoxicity Assessment in the BioMAP Diversity Plus: BT Assay (AID 2284225).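 Further: PBMC viability measured by Alamar Blue dye reduction fluorescence.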 The following applies: primary human B cells with PBMC. The gist of the method: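 Viability by Alamar Blue reduction (6 h, ex/em 546/580 nm) after 90 h culture of SEB/TSST-1-activated PBMC (20 ng/mL each) given compound 1 h before activation. DMSO served as baseline for curve fitting.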

Read-out in test [14]: Secreted IgG (sIgG), gene 3500
In words: BSK_BT_sIgG: BioMAP Diversity Plus: BT Assay for Secreted IgG (sIgG) Biomarker Activity (AID 2284226). The conditions noted are these: primary human B cells with PBMC. A digest of the protocol:
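ELISA quantitation of secreted IgG from human B cells co-cultured with PBMC, sampled 24 h post-dosing. Values fitted relative to DMSO vehicle as baseline, positive fitting direction.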

A short description of test [15]: BSK_BT_Bcell_Proliferation: Viability Assessment in the BioMAP Diversity Plus: BT Assay for B cell Proliferation (AID 2284227). The following applies: primary human B cells with PBMC. A digest of the protocol: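 SRB-based protein staining (0.1% SRB after 10% TCA fixation, 560 nm) quantifies proliferation in human B cells co-cultured with PBMC, 72 h post-dosing, with signal gain scored relative to DMSO negative control.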

Read-out in test [16]: Interleukin 6 (IL6), IL6 (gene 3569)
The test is described as follows: BSK_BT_xIL6: BioMAP Diversity Plus: BT Assay for Interleukin 6 (IL6) Biomarker Activity (AID 2284228). The conditions noted are these: primary human B cells with PBMC. The gist of the method: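 IL-6 secretion measured (Luminex xMAP) in human primary B cell + PBMC co-culture at 24 h of chemical exposure; DMSO served as negative control and activity baseline, with curves fitted for increase.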

Read-out in test [17]: Interleukin 17A (IL17A), IL17A (gene 3605)
The test is described as follows: BSK_BT_xIL17A: BioMAP Diversity Plus: BT Assay for Interleukin 17A (IL17A) Biomarker Activity (AID 2284229). The following applies: primary human B cells with PBMC. The gist of the method:
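Human primary B cells plus PBMC, treated 24 h with chemicals; supernatant IL-17A quantified on Luminex xMAP beads. Gain of signal over DMSO control scored as activity.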

Read-out in test [18]: Tumor necrosis factor (Homo sapiens) (UniProt P01375)
The test is described as follows: BSK_BT_xTNFa: BioMAP Diversity Plus: BT Assay for Tumor necrosis factor alpha (TNF-alpha) Biomarker Activity (AID 2284230). The following applies: primary human B cells with PBMC. The gist of the method: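 Compounds were added to a B cell plus PBMC co-culture, and after 24 h secreted TNF-alpha was quantified with Luminex xMAP technology, with responses fitted upward from the DMSO control.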

Read-out in test [19]: Vascular cell adhesion molecule 1 (VCAM1), VCAM1 (gene 7412)
The test is described as follows: BSK_MyoF_VCAM1: BioMAP Diversity Plus: MyoF Assay for Vascular cell adhesion molecule 1 (VCAM1) Biomarker Activity (AID 2284231). The conditions noted are these: primary human lung fibroblasts. A digest of the protocol:
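VCAM-1 levels, lung fibroblasts, ELISA, 24 h exposure, increase scored relative to DMSO.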

A short description of test [20]: CCTE_Mundy_HCI_hNP1_Pro_ResponderAvgInten: CCTE's Proliferation Assay in human neuroprogenitor cells, Mundy Lab (AID 2284224; active means hit-call score of the fitted dose curve at least 0.9, where 1 is the maximum;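 further: human neural progenitor cells hNP1 derived from WA09 embryonic stem cells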). A digest of the protocol: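 Proliferation read as average intensity of BrdU-positive cells, imaged at 26.25 h post-dosing: chemical exposure started after 40–44 h culture, BrdU during final 4 h, paraformaldehyde fixation. Positive-direction fit relative to DMSO.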

Broadly, the AC50 is the midpoint of the concentration-response curve, whichever way the signal moves.

Tumor necrosis factor (Homo sapiens), sequence (P01375 whole entry, looked up): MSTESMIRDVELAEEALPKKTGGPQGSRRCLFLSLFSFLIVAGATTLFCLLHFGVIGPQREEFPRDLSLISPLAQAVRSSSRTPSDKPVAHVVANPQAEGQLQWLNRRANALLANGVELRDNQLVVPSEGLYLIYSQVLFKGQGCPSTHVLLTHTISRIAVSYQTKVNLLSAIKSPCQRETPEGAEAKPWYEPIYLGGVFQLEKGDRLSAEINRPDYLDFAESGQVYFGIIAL

On to `CCCC(CCC)C(=O)O`, for which the result in test [1], in test [2], in [3], in [4], in test [5] and in test [6] was inactive. Moreover, the molecule was called inactive in test [7], in test [8], in test [9], in [10], in test [11] and in test [12].
`C[Si](C)(C)C(F)(F)C(F)(F)C(F)(F)F`: the outcome in test [13], in test [14], in test [15], in test [16], in test [17] and in [18] was inactive. The result in test [19] was inactive.
Turning to `c1ccc2cc3ccccc3cc2c1`, the molecule was called inactive in test [1], in test [2], in [3], in test [4], in test [5] and in test [7]. In addition, the result in [11] and in test [12] was inactive. The concentration at half-maximal activity (AC50) in test [6] was 20.2 µM (active).
For `Cn1cc[nH]c1=S`, the molecule was classed as inactive in test [1], in test [2], in test [3], in test [4], in test [5] and in test [7]. Further, the molecule was classed as inactive in test [11] and in test [12].
Take `Cc1cccc(O)c1C`: the result in test [13], in test [14], in [15], in test [16], in test [17] and in test [18] was inactive. Moreover, the outcome in test [19] was inactive.
`FC(F)(F)COC(OCC(F)(F)F)OCC(F)(F)F`: the result in test [13], in test [14], in [15], in [16], in test [17] and in [18] was inactive. In addition, the result in test [19] was inactive.
As for `NNC(=O)c1ccncc1`, the call in [1], in test [2], in test [3], in test [4], in [5] and in test [7] was inactive. The call in [8], in [9], in test [11] and in test [12] was inactive.
In the case of `OCc1c[nH]c2ccccc12`, the result in test [13], in test [17], in [18] and in test [19] was inactive. Moreover, the AC50 in test [14] was 30.8 µM (active); in [15] it was 3.97 µM (active); in [16], 3.97 µM (active).
Consider `O=S(=O)(O)CCC(F)(F)C(F)(F)C(F)(F)C(F)(F)C(F)(F)C(F)(F)F`, for which the result in test [13], in test [14], in test [15], in test [16], in test [17] and in test [18] was inactive. Further, in [19], the outcome was inactive. Further, the half-maximal activity concentration (AC50) in [15] was 30 µM (active).
In the case of `OC(O)(C(F)C(O)(O)C(F)(F)F)C(F)(F)F`, the outcome in test [13], in [17], in [18] and in test [19] was inactive. In addition, the half-maximal activity concentration (AC50) in [14] is 32.6 µM (active) and 39.1 µM (active); in test [15], 30 µM (active); in test [16], 53.3 µM (active) and 52 µM (active).
For `CCN(CC)C(=S)SSC(=S)N(CC)CC`, in [6], the AC50 is 8.82 µM (active).
As to `FC(F)(F)C(F)(F)C(F)(F)C(F)(F)C(F)(F)C(F)(F)I`, the call in test [20], in test [13], in test [14], in [15], in test [16] and in [17] was inactive. Also, in [18], the result was inactive. Also, the half-maximal activity concentration (AC50) in test [19] is 25.3 µM (active) and 40.7 µM (active).
Consider `OC[C@H]1O[C@@](CO)(O[C@H]2O[C@H](CO)[C@@H](O)[C@H](O)[C@H]2O)[C@@H](O)[C@@H]1O`, for which the outcome in [6] was inactive.
